# Screen size: about 48,000 compounds; about 13,000 (27%) showed an effect of 50% or more. Some of the results follow.
# System: Wolbachia pipientis
# Assay: Anti-Wolbachia Cell-Based Screen
# Type: functional
# Set-up: scale not given: in the data most compounds retested in dose-response had high values
# Settings: 5 µM
row,Compound,Percent Effect [%]
1,CCCc1noc(CCC(=O)N2CCCC2Cn2cc(C)cn2)n1 (stereo not given),127.2
2,CN(C)C1(CNC(=O)C2CCCN2Cc2ccc(F)cc2)CCOCC1 (stereo not given),-14.73
3,CC(C)c1noc(Cn2ncn3cccc3c2=O)n1,-11.32
4,CC(C)(C)C(=O)c1ccsc1NC(=O)CCNC(=O)c1ccco1,-2.755
5,CC(C)Nc1cccc(C(=O)NCC(O)c2cccc(F)c2)c1 (stereo not given),-13.04
6,COc1ccc2c(C)c(C(=O)NC3CCCOC3)oc2c1 (stereo not given),-7.174
7,COc1ccccc1CC1CCCN(CCC#N)C1 (stereo not given),-6.976
8,CN1CCOC(CNCc2csc(C3CCCC3)n2)C1 (stereo not given),96.75
9,Cc1cc(CN(C)C2CCCN(c3cccnn3)C2)no1 (stereo not given),110.4
10,Cc1nc(CN2CCN(c3cncc(Cl)n3)CC2)no1,85.67
11,O=C(NCCc1nnc[nH]1)Nc1cccc(SC(F)F)c1,-17.31
12,Cc1cc(CC(=O)NC2CCCN(c3ccccc3F)C2=O)n[nH]1 (stereo not given),95.19
13,CCc1noc(C)c1C(=O)NCc1c(C)nn(CCOC)c1C,-2.688
14,COc1cc(CN(C)C(=O)NCCC2CCCO2)ccc1SC (stereo not given),-4.598
15,Cn1cc(C(O)CNC(=O)c2sccc2OC(F)F)cn1 (stereo not given),-0.7442
16,CC(C)c1cnc(CN2CCCC(c3cc(C(N)=O)[nH]n3)C2)o1 (stereo not given),94.99
17,CCOCC(=O)N1CCOCC2(CCN(c3ncccn3)C2)C1.O=C(O)C(F)(F)F (stereo not given),115.1
18,CCc1cccc(NC(=O)NC2CCc3nc(C)nn3C2)c1 (stereo not given),-9.583
19,CN1Cc2nnc(C3CCOCC3)n2C(Cc2c[nH]cn2)C1 (stereo not given),-4.297
20,O=C(NCc1cccnc1)C1=NOC2(CCN(C3CCOCC3)C2)C1 (stereo not given),-2.233
21,Cl.Cl.c1csc(CN2CCc3c(CNc4nncs4)cncc3C2)c1,13.01
22,Cn1c(=O)ccn(CC(=O)N2CCCC(n3cccn3)C2)c1=O (stereo not given),-17.99
23,O=C(NCc1cc(O)ncn1)C1COc2ccccc2C1 (stereo not given),-5.183
24,O=C(c1cc(-c2ccn(CC3CC3)n2)n2ccccc12)N1CCOCC1,-12.76

row,Compound,Percent Effect [%]
1,COCCN1CCCn2c(nc(CNS(C)(=O)=O)cc2=O)C1.O=C(O)C(F)(F)F,96.89
2,O=C(CCNCc1cc(O)c2cc(F)ccc2n1)N1CCCC1,24.8
3,Cc1ccc(C(=O)N2C[C@@H](NS(C)(=O)=O)[C@H](C(C)C)C2)cc1O,5.531
4,Cn1ccc(-c2cc(C(=O)N3CCCCC3)c3ccccn23)n1,111.2
5,Cl.Cn1cc(CN2CCN(CC3(c4ccccc4)CC3)CC2)cn1,82.02
6,CCn1cc(CN2CCC(O)(Cn3nc(C)ccc3=O)CC2)cn1,106.9
7,CN(CCO)C[C@@H]1CN(C(=O)c2c(F)cccc2Cl)C[C@@H]1CO,-7.74
8,F[C@@H]1CN(Cc2cccnc2)C[C@@H]1OCc1nc2ccccc2[nH]1,10.94
9,Cc1ccc2c(c1)c(CNC(C)Cn1ccnc1)nn2C (stereo not given),4.186
10,CN(C)C(=O)N1CC2(CCOCC2)c2cc(NS(=O)(=O)C3CC3)ccc21,-3.56
11,O=C(NCCn1ccnc1)C1(c2ccc3c(c2)OCCO3)CCCC1,33.12
12,CC(C)c1nnc2n1CCN(C(=O)c1cccc(C(F)(F)F)c1)C2,-7.984
13,O=C1CN(C(=O)c2ccc(F)cc2)CC(O)CN1Cc1cccs1 (stereo not given),106.9
14,COC[C@H]1CCC[C@]12CN(CCc1ccccc1)CCO2.O=C(O)C(F)(F)F,30.11
15,O=C(Cn1ccc2ncccc2c1=O)N1CCSCC1,-22.33
16,Cc1cc(CC2COCCN(CCc3ccccc3)C2)ncn1 (stereo not given),136.2
17,Cc1noc(C(C)C)c1C(=O)NCCCN1CCCCCC1=O,122
18,Cc1nn(CC(=O)N2CCN(Cc3cnn(C)c3C)CC2)cc1Br,123
19,Cc1cnn(CC2CCCN2C(=O)c2ccc(Cl)cc2F)c1 (stereo not given),130.9
20,Cc1nc(-c2ccccc2)sc1CNC1CCc2ncnn2C1 (stereo not given),88.63
21,O=S(=O)(N1CCOCC1)N1CCOC(CCCc2ccccc2)C1 (stereo not given),5.354
22,CCOC(=O)c1coc(N2CCC(N3CCC(O)CC3)CC2)n1,-0.9238
23,CCO[C@@H]1C[C@H]2CN(S(=O)(=O)c3cccs3)CCN2C1.O=C(O)C(F)(F)F,-4.424
24,O=C(O)C(F)(F)F.O=C(c1ccccc1)N1C[C@@H]2CCCO[C@@H]2[C@H](N2CCCC2)C1,0.7695

row,Compound,Percent Effect [%]
1,CSCC1CCCN(c2ncnc3oc(C)nc23)C1 (stereo not given),100.1
2,CN(C)CCOCC1CN(C(=O)[C@H]2CCCO2)Cc2ccnn2C1 (stereo not given in full),-10.91
3,CN(C)C(=O)CN1CCN(C(=O)C2CSc3ccccc3O2)CC1 (stereo not given),-6.188
4,CC(C)C(=O)N1CCN(c2cc(N(C)C)cnn2)CC1,9.778
5,CCCn1c(NC(=O)CNC(=O)OCC)nc2ccccc21,-6.336
6,Nc1ccnc(N2CCCC(CCc3ccccc3)(C(=O)O)C2)n1 (stereo not given),-8.777
7,CCc1ccc(-c2c(C)c(-c3cnn(C)c3)nc(N)c2C#N)o1,7.382
8,O[C@H]1Cc2ccccc2[C@H]1Nc1ncccc1C(F)(F)F,-3.306
9,O=C(C1CSc2ccccc2O1)N1CCN(CCO)CC1 (stereo not given),-0.8425
10,Cc1noc(-c2cnc(NC3CC3)nc2-c2ccco2)c1C,112.5
11,O=S(=O)(N1CCCCC1)N1CCOC2(CCCC2)C1,-3.647
12,Cc1cccnc1NCCNC(=O)C1CCN(C(=O)N(C)C)CC1,-7.872
13,Cc1nccc(CN2CC[C@@]3(CCCN3Cc3ccccc3)[C@@H](O)C2)n1,93.51
14,CC(C)C(=O)N1CCC2(CC1)[C@@H]1CN(C(=O)N(C)C)C[C@@H]1C(=O)N2C,11.68
15,CCNC(=O)N(C)C1CCCc2nc(C)sc21 (stereo not given),9.089
16,O=C(CN1CCN(c2ncnc3c2CCNCC3)CC1)N1CCCCC1,-2.249
17,O=C(c1ccc(-n2ccnc2)nc1)N1CCCC(n2cccn2)C1 (stereo not given),-14.33
18,CCOCC1CN(Cc2ccoc2)Cc2cn(CC3CC3)nc21 (stereo not given),25.6
19,COc1ccccc1N1CCCC(NC(=O)Nc2cccnc2)C1 (stereo not given),-7.582
20,CC(C)CNC(=O)c1nc2c(s1)CCN(C(=O)c1ccc(Cl)cc1)CC2,-4.208
21,CC(C)Oc1ccc(CN2CCCC(N3CCOCC3)C2)cc1CO (stereo not given),-0.1551
22,Cn1ccnc1CN1CCC2(CC1)CC(NC(=O)c1ccccn1)CO2.O=C(O)C(F)(F)F (stereo not given),-5.802
23,CCC(Oc1ccc(N(C)S(C)(=O)=O)cc1)C(=O)NC (stereo not given),9.37
24,COc1ccc2c(c1)CN(CC1CC1)C(=O)CCN2CC(C)(C)O,98.75

row,Compound,Percent Effect [%]
1,Clc1ccccc1CCN1CCN(c2ccc3nncn3n2)CC1,114.3
2,Cc1cnn(CC2CN(CCN3CCCC3=O)CCO2)c1 (stereo not given),-2.569
3,CCOc1ccccc1-c1noc(CN2CCN(CCOC)CC2)n1,9.475
4,O=C(NCc1cccnc1)[C@@H]1C[C@H]2[C@H](CCN2c2ncccn2)O1.O=C(O)C(F)(F)F.O=C(O)C(F)(F)F,-20.81
5,CC(C)Nc1nc(N2CCCC2)nc2c1CCN(S(C)(=O)=O)CC2.O=C(O)C(F)(F)F.O=C(O)C(F)(F)F,110.6
6,O=C(Nc1cccc2ccccc12)N1CCC(N2CCSCC2)CC1,-0.7759
7,CCc1nccn1C1CCCN(C(=O)CCc2nc(C(C)C)no2)C1 (stereo not given),1.838
8,CN(C)CCN1C(=O)CO[C@@H]2CN(c3ncc(F)cn3)C[C@H]21,-1.223
9,COc1cc(CN2CC[C@@]3(CCCO3)[C@@H](O)C2)ccc1F,-7.237
10,Cc1ccc(CN(C)C(=O)NCC(C)(C)NS(C)(=O)=O)s1,4.932
11,COc1ccccc1CN(Cc1nc(Cc2ccccc2)no1)C1CC1,122.2
12,Cn1cc(-c2ccnc(NCC3CCCCO3)n2)cn1 (stereo not given),-0.1287
13,CN1[C@@H](CCC(=O)NCc2ccc(F)cc2)CNC(=O)[C@H]2NCC[C@H]21,3.15
14,NC(=O)C1CCCN1Cc1ccccc1NC(=O)Cc1cccc(F)c1 (stereo not given),-5.666
15,COc1ccc2c(C)c(C(=O)NCCCc3csc(N)n3)oc2c1,-14.38
16,CCc1csc(C2CCCN(C(=O)C3=NN(CC)C(=O)CC3)C2)n1 (stereo not given),7.447
17,CCN(CCc1nccs1)C(=O)c1sccc1C,-15.07
18,O=C(O)C(F)(F)F.O=C1CC(c2ccccc2)C2(CCN(CC3CC3)CC2)N1 (stereo not given),-11.51
19,CC(NC(=O)COc1cccc[n+]1[O-])C1CC1 (stereo not given),-6.842
20,COc1ccc2c(C)nc(N3C[C@@H](C)O[C@@H](C)C3)nc2c1,-4.468
21,CCC(NC(=O)C(C)C)c1ccccc1C (stereo not given),112
22,Cn1c(CO)cnc1SC1CCCN(c2ccccc2F)C1=O (stereo not given),-6.766
23,O=C(O)c1ccnc(-c2ccnc(N3CCC(F)(F)CC3)n2)c1,-4.386

# Source: ChEMBL document CHEMBL3988442, “University of Dundee, Small-Polar-MMV Screening Library” (2021)
